Test results from PubChem BioAssay.
Entries with a potency or affinity are not part of this list. Active and inactive are the calls of the source.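 Rule for the calls: active = a dose-response fit showing signal loss, with half-maximal concentration no higher than twice the top tested dose; inconclusive = flat fit between 30% and 70% signal loss, or poor fit; inactive = the rest.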

Assay: HepG2 cell cytotoxicity, dose response, cytotoxicity control, cherry-picks, set 2 (AID 687002)
Settings: HepG2 viability, ATP luminescence (CellTiter-Glo), 48 h; series mostly up to 26 µM

| SMILES | outcome | activity change, negative = cytotoxicity |
| --- | --- | --- |
| CCc1ccc(NC(=O)[C@H](C)NC(=O)C2CCN(C(=O)[C@@H](N)C(C)C)CC2)cc1 | inactive |  |
| Cc1ccc(N(CC(=O)NCCSCc2ccco2)S(=O)(=O)c2ccc(F)cc2)cc1 | inactive |  |
| CCCC(=O)Nc1ccc2c(c1)OC[C@@H](C)N(Cc1ccccn1)C[C@@H](C)[C@H](OC)CN(C)C2=O | inactive |  |
| CCOC(=O)CNC(=O)CSc1ncnc2c1cnn2-c1ccccc1 | inactive |  |
| Cc1ccccc1-n1ncc2c(SCC(=O)N3c4ccccc4CC3C)ncnc21 (stereo not given) | inactive |  |
| O=C(COc1ccccc1)NCc1ccccc1 | inactive |  |
| O=C(NC(=S)Nc1ccccc1[N+](=O)[O-])c1ccccc1 | inactive |  |
| CC(=O)c1ccc(OCC(=O)NCc2ccc(F)cc2)cc1 | inactive |  |
| CC12CC3CC(C)(C1)CC(C(=O)NC(=S)N1CCCCC1)(C3)C2 | inactive |  |
| COc1cccc(NC(=O)CN2CCN(S(=O)(=O)c3ccc(C(C)C)cc3)CC2)c1 | inactive |  |
| Cc1cc(C(=O)Nc2cccc3c2O[C@@H](CN(C)S(=O)(=O)c2ccccc2)[C@@H](C)CN([C@@H](C)CO)C3=O)n(C)n1 | inactive |  |
| CCC(=O)Nc1ccc2c(c1)OC[C@H](C)N(C(=O)c1ccc(F)cc1)C[C@@H](C)[C@@H](OC)CN(C)C2=O | inactive |  |
| O=C(COc1ccc2c(c1)CCC2)NCc1ccc(Cl)cc1 | inactive |  |
| CC(NC(=O)COc1ccccc1-c1ccccc1)c1ccccc1 (stereo not given) | inactive |  |
| Cc1ccc(N(C(=O)C2CCC(=O)N2)C2(C(=O)NC3CCCC3)CCCCC2)cc1 (stereo not given) | inactive |  |
| CCC(C)N(C(=O)CSc1ncnc2c1cnn2-c1ccccc1)C1CCS(=O)(=O)C1 (stereo not given) | inactive |  |
| C[C@@H]1CN([C@@H](C)CO)S(=O)(=O)c2ccc(C3=CCCC3)cc2O[C@@H]1CN(C)Cc1ccccc1F | inactive |  |
| C[C@H]1CN([C@@H](C)CO)C(=O)c2cc(C#CC3(O)CCCC3)cnc2O[C@@H]1CN(C)Cc1cccnc1 | inactive |  |
| CCC(=O)N1CCC1(C)C(=O)Nc1ccc(C)c(C)c1 (stereo not given) | inactive |  |
| CC(C)NC(=O)Nc1ccc2c(c1)C(=O)N([C@H](C)CO)C[C@H](C)[C@H](CN(C)Cc1ccncc1)OCCCC[C@H](C)O2 | inactive |  |

| SMILES | outcome | activity change, negative = cytotoxicity |
| --- | --- | --- |
| Cc1cccc(C)c1NC(=S)NN(Cc1ccccc1)c1ccccc1 | inactive |  |
| O=C(NC[C@@H]1[C@@H](c2ccccc2)[C@H](CO)N1C(=O)C1CCC1)NC1CCCC1 | inactive |  |
| CC(C)Sc1nc2ncnc(N)c2[nH]1 | inactive |  |
| CC(C)CC#Cc1cnc2c(c1)C(=O)N([C@@H](C)CO)C[C@@H](C)[C@@H](CN(C)C(=O)c1cccc(F)c1)O2 | inactive |  |
| COc1cccc(CNC(=O)COc2ccc(C(=O)c3ccccc3)cc2)c1 | inactive |  |
| CCC(=O)N1[C@H](CN(C)C(C)=O)[C@@H](c2ccc(C3=CCCCC3)cc2)[C@@H]1CO | inactive |  |
| CC(C)NC(=O)N(C)C[C@@H]1Oc2c(NC(=O)C3CCCCC3)cccc2C(=O)N([C@@H](C)CO)C[C@@H]1C |  | 11.5% [at 6 µM] (inactive) |
| CN1c2ccc(Br)cc2[C@@H]2[C@@H](CCN2C(=O)Cc2cccnc2)[C@@H]1CO | inactive |  |
| COc1cc(NC(=O)CN2CCN(S(=O)(=O)c3ccc(C(C)C)cc3)CC2)cc(OC)c1 | inactive |  |
| CNC(=O)CN(c1ccc(OC)cc1)S(=O)(=O)c1ccc(F)cc1 | inactive |  |
| Cc1cc(OCC(=O)N(C)Cc2ccccc2)cc(C)c1Cl | inactive |  |
| Cc1cc(C)c(NC(=O)CN2CCN3CCCC3C2)c(C)c1 (stereo not given) | inactive |  |
| Cc1ccc(C)c(NC(=O)C2(C)CCN2C(=O)C(C)C)c1 (stereo not given) | inactive |  |
| CO[C@H]1CC[C@@H]2CCOc3c(C#N)cccc3C(=O)N(C)C[C@@H](OC)[C@@H](C)C(=O)N(C)C[C@@H]1O2 | inactive |  |
| O=C(COc1ccccc1)NCc1ccc2c(c1)OCO2 | inactive |  |
| CC(=O)N1[C@H](CO)[C@H](c2ccc(-c3ccccc3)cc2)[C@@H]1CNC(=O)C1CC1 | inactive |  |
| CCCNC(=O)C[C@H]1CC[C@H]2[C@@H](COC[C@@H](O)CN2S(=O)(=O)c2ccc(Oc3ccccc3)cc2)O1 | inactive |  |
| Cc1ccc(N2C(=O)CC(N3CCN(c4ccc(F)cc4)CC3)C2=O)c(C)c1 (stereo not given) | inactive |  |
| CCC(=O)N1[C@H](CO)[C@H](c2ccc(-c3ccc(F)cc3)cc2)[C@@H]1CNC(C)=O | inactive |  |
| O=C1CCC(C(=O)Nc2cccc3ccccc23)N1 (stereo not given) | inactive |  |
